The assay deals with RIVA. The assay can be described thus: growth inhibition by drug alone (1 - RLU/untreated control) (fraction); higher = stronger inhibition. The conditions noted are these: 177Lu-lilotomab satetraxetan 0 ug/ml. Here is the method:
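RIVA (RI-1) ABC-DLBCL cells were pretreated or not for 18 h with 0.5 ug/ml 177Lu-lilotomab satetraxetan (600 MBq/mg), washed and seeded (3000 cells/well) on 384-well plates pre-printed with the Selleck Cambridge Cancer Compound library. Viability was read by RealTime-Glo luminescence on days 3-6 after seeding. Effect = 1 - RLU/mean RLU of the 48 untreated no-drug control wells per plate; Bliss score = (M-E)/(1-Fa).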

Counter-ions that a name gives are not always drawn.

Consider five molecules from the supplement of paper PMC6897291.

In the case of `CCc1c2c(nc3ccc(OC(=O)N4CCC(N5CCCCC5)CC4)cc13)-c1cc3c(c(=O)n1C2)COC(=O)[C@]3(O)CC` [Irinotecan HCl Trihydrate (Campto)], the “growth inhibition by drug alone” value is, setting by setting: (10 nM, time (day): 3) -0.0524; (10 nM, time (day): 4) -0.159; (10 nM, time (day): 5) -0.223; (10 nM, time (day): 6) -0.511; (100 nM, time (day): 3) -0.259; (100 nM, time (day): 4) -0.163. The “growth inhibition by drug alone” value reads like this: (100 nM, time (day): 5) -0.0382; (100 nM, time (day): 6) 0.00676.

In the case of `CC[C@]1(O)C[C@H]2CN(CCc3c([nH]c4ccccc34)[C@@](C(=O)OC)(c3cc4c(cc3OC)N(C=O)[C@H]3[C@@](O)(C(=O)OC)[C@H](OC(C)=O)[C@]5(CC)C=CCN6CC[C@]43[C@@H]65)C2)C1` [Vincristine], the “growth inhibition by drug alone” value is, setting by setting: (10 nM, time (day): 3) 0.941; (10 nM, time (day): 4) 0.955; (10 nM, time (day): 5) 0.965; (10 nM, time (day): 6) 0.971; (100 nM, time (day): 3) 0.938; (100 nM, time (day): 4) 0.955. Besides, the “growth inhibition by drug alone” value (100 nM, time (day): 5) amounted to 0.962 and the “growth inhibition by drug alone” value (100 nM, time (day): 6) was found to be 0.967.

As for `CC(C)n1nc(-c2ccc3oc(N)nc3c2)c2c(N)ncnc21`, the “growth inhibition by drug alone” value (10 nM, time (day): 3) stood at 0.258; the “growth inhibition by drug alone” value (10 nM, time (day): 4) stood at 0.176; the “growth inhibition by drug alone” value (10 nM, time (day): 5) was determined as 0.117; the “growth inhibition by drug alone” value (10 nM, time (day): 6) was -0.0267; the “growth inhibition by drug alone” value (100 nM, time (day): 3) was determined as 0.716; the “growth inhibition by drug alone” value (100 nM, time (day): 4) is 0.708. For the same molecule, the “growth inhibition by drug alone” value runs as follows: (100 nM, time (day): 5) 0.699; (100 nM, time (day): 6) 0.63.

In the case of `CN(C)CCCN=c1c2ccccc2n(C)c2[nH]c(=O)n(C)c(=O)c12`, the “growth inhibition by drug alone” value was 0.0709 (10 nM, time (day): 3); 0.0541 (10 nM, time (day): 4); 0.026 (10 nM, time (day): 5); -0.0499 (10 nM, time (day): 6); -0.0848 (100 nM, time (day): 3); -0.0419 (100 nM, time (day): 4). Besides, the “growth inhibition by drug alone” value was -0.079 (100 nM, time (day): 5) and -0.137 (100 nM, time (day): 6).

Take `CC(C)OC(=O)C1=CN(C(=O)c2ccc(F)c(F)c2)CC(C)(C)c2c1[nH]c1ccccc21`: the “growth inhibition by drug alone” value runs as follows: (10 nM, time (day): 3) 0.0268; (10 nM, time (day): 4) 0.00242; (10 nM, time (day): 5) 0.00693; (10 nM, time (day): 6) -0.0298; (100 nM, time (day): 3) -0.161; (100 nM, time (day): 4) -0.106. Besides, the “growth inhibition by drug alone” value was -0.145 (100 nM, time (day): 5) and -0.234 (100 nM, time (day): 6).
